# What was measured:
# [1] = system: Vero E6 infected with SARS-CoV-2; assay: morphology score (similarity to uninfected cells); higher = more like uninfected cells; details: 24 h
# [2] = system: Vero E6 infected with SARS-CoV-2; assay: SARS-CoV-2 infection rate relative to infected DMSO; higher = more infection, active = 60 or less; details: 24 h
smiles,measurement,setting,value
CCn1c(=O)[nH]c2ccccc21 (10 µM),morphology score,[1],0.182
same,SARS-CoV-2 infection rate,[2],92.5% (inactive)
CCOc1cc([C@@H](CS(C)(=O)=O)N2C(=O)c3cccc(NC(C)=O)c3C2=O)ccc1OC [apremilast] (10 µM),morphology score,[1],0.345
same,SARS-CoV-2 infection rate,[2],89% (inactive)
CCCCC(CC)CCC(CC(C)C)OS(=O)(=O)O (stereo not given) [sodium-tetradecyl-sulfate] (10 µM),morphology score,[1],0.0389
same,SARS-CoV-2 infection rate,[2],102% (inactive)
COc1ccc2c(C(=S)N(C)CC(=O)O)cccc2c1C(F)(F)F [tolrestat] (10 µM),morphology score,[1],-0.0111
same,SARS-CoV-2 infection rate,[2],108% (inactive)
COc1cc(/C=C/C(=O)N2CCN(CC(=O)N3CCCC3)CC2)cc(OC)c1OC [cinepazide] (10 µM),morphology score,[1],-0.015
same,SARS-CoV-2 infection rate,[2],108% (inactive)
O=C(Oc1ccc([N+](=O)[O-])cc1)N1CCN(Cc2cccc(Oc3ccccc3)c2)CC1 (10 µM),morphology score,[1],0.162
same,SARS-CoV-2 infection rate,[2],95.5% (inactive)
c1ccc2sc(SN3CCOCC3)nc2c1 [N-oxydiethylenebenzothiazole-2-sulfenamide] (10 µM),morphology score,[1],-0.00631
same,SARS-CoV-2 infection rate,[2],104% (inactive)
CCCn1c(=O)[nH]c(=O)c2nc[nH]c21 [enprofylline] (10 µM),morphology score,[1],0.188
same,SARS-CoV-2 infection rate,[2],94% (inactive)
CC(C)(C)c1ccc(CN(Cc2cccc(OCC(=O)O)c2)S(=O)(=O)c2cccnc2)cc1 [evatanepag] (10 µM),morphology score,[1],-0.0093
same,SARS-CoV-2 infection rate,[2],97.5% (inactive)
COC(F)(F)C(Cl)Cl [methoxyflurane] (10 µM),morphology score,[1],0.106
same,SARS-CoV-2 infection rate,[2],100% (inactive)

# Source: the supplement of paper PMC13380429
